# Reference: PubChem BioAssay AID2102 (Southern Research Specialized Biocontainment Screening …, 2009)
# Among all 1,100 compounds or so, about 210 (19%) were called active. The rule behind the calls is not given here. The list is a sample of the results. Results with a measured potency or affinity are listed apart.
# Assay: host cell cytotoxicity, dose response, cytotoxicity control for SV40 T antigen inhibitor project, selected hits (AID 2102);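 note: cells exposed to compounds for 72 hours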
# Settings: Host cell viability cytotoxicity counter-screen; series mostly up to 50 µM
row,SMILES,outcome
1,O=c1cc(-c2ccc(O)c(O)c2)oc2cc(O)c(C3OC(CO)C(O)C(O)C3O)c(O)c12 (stereo not drawn),inactive
2,O=c1cc(-c2ccc(O)c(O)c2)oc2c(C3O[C@H](CO)[C@@H](O)[C@H](O)[C@H]3O)c(O)cc(O)c12 (stereo partly drawn),inactive
3,COc1cc(/C=N\NC(=O)CNC(=O)c2cccc([N+](=O)[O-])c2)ccc1O,inactive
4,Nc1ccc(OCCCc2c(N)nc(N)nc2N)cc1,inactive
5,COc1ccccc1NC(=O)Oc1ccc(NC(=O)c2ccco2)cc1,inactive
6,S=c1[nH]nc(-c2ccc(Cl)cc2)n1/N=C/C=C/c1ccco1,inactive
7,Cc1cccc(/C=N/n2c(-c3ccncc3)n[nH]c2=S)c1,inactive
8,Oc1ccc(-c2cn3ccccc3n2)cc1O,inactive
9,C1=Cc2ccccc2Nc2ccccc21,inactive
10,C[C@@H]1O[C@@H](OC2C(O)C(OCCc3ccc(O)c(O)c3)OC(CO)C2OC(=O)/C=C/c2ccc(O)c(O)c2)[C@H](O)[C@H](O)[C@H]1O (stereo partly drawn),inactive
11,CCOc1cc(/C=C2\N=C3CCCCCN3C2=O)ccc1O,inactive
12,Cc1nc(N)sc1N=Nc1c(C)n(C)n(-c2ccccc2)c1=O,inactive
13,O=Cc1sc(=O)n(Cc2cccc(C(=O)O)c2)c1Cl,inactive
14,CN=c1scc(C)n1/N=C/c1ccc(O)cc1O,inactive
15,CC(C)(C)OC(=O)N/N=C/c1ccc(N2CCOCC2)s1,inactive
16,O=C(O)c1cc(S(=O)(=O)O)cc(Nc2c3ccccc3nc3ccccc23)c1O,inactive
17,O=C(CSc1nc2ccccc2c(=O)[nH]1)c1ccc(O)c(O)c1,inactive
18,CN(C)c1ccc(NC(=O)CSc2nnc(-c3cnccn3)n2C)cc1,inactive
19,O=C1Nc2ccccc2/C1=N\N=C\c1ccc(O)c(O)c1,inactive
20,CN(C)c1ccc(Nc2cc(Cl)ncn2)cc1,inactive
21,C/C(CC(=O)Nc1ccc(N(C)C)cc1)=N\NC(=O)c1ccc(Cl)cc1Cl,inactive
22,O=C(N/N=C/c1ccc(O)c(O)c1)c1cccc(S(=O)(=O)N2CCCC2)c1,inactive
23,COc1ccc(/C=N\NC(=O)c2ccc(=O)[nH]n2)cc1O,inactive

row,SMILES,outcome
1,N=C1/C(=C/c2ccc(Br)o2)C(=O)N=C2SC(CC(=O)N3CCCC3)=NN12,inactive
2,CN1CN(C)c2cccc3cccc1c23,inactive
3,CCOc1ccc(S(=O)(=O)Nc2cc(Sc3ncn[nH]3)c3oc(=O)sc3c2)cc1,inactive
4,COc1ccc(C2=CC3=C(Br)C(=O)C(C)(OC(=O)c4ccc(Cl)nc4)C(=O)C3=CO2)cc1 (stereo not drawn),inactive
5,CCOc1ccccc1NC(=S)N1CCN(c2ccc(O)cc2)CC1,inactive
6,O=C(NC(=S)N1CCN(c2ccc(O)cc2)CC1)c1cccs1,inactive
7,COc1cc(/C=N/NC(=O)CNC(=O)c2ccco2)ccc1O,inactive
8,O=C(COc1cccnc1[N+](=O)[O-])c1ccc(Cl)s1,inactive
9,CN(C)c1ccc(NC(=O)c2cccc(N3C(=O)CCC3=O)c2)cc1,inactive
10,O=C(O)[C@H]1CCCC[C@H]1C(=O)Nc1ccc(Nc2ccccc2)cc1,inactive
11,CCOc1ccc(-c2nc(=S)[nH][nH]2)cc1,inactive
12,COc1ccc(/C=N/NC(=O)c2cc(O)c(O)c(O)c2)cc1Cn1cc([N+](=O)[O-])cn1,inactive
13,C=CCNC(=S)Nc1ccc(N(C)C)cc1,inactive
14,CCc1cc(C(=O)N/N=C/c2ccc(O)cc2)c2ccccc2n1,inactive
15,COc1cc(/C=N/NC(=O)c2ccc(Cn3cc([N+](=O)[O-])cn3)o2)cc(Br)c1O,inactive
16,COc1cc(/C=N/NC2=NCCCCC2)ccc1O,inactive
17,ClC(Cl)(c1nnnn1-c1ccccc1)c1nnnn1-c1ccccc1,inactive
18,Oc1ccc(C2CNCCc3c2cc(O)c(O)c3Cl)cc1 (stereo not drawn),inactive
19,S=c1[nH]nc(-c2n[nH]c3c2CCC3)n1/N=C/C=C/c1ccco1,inactive
20,COc1cc(/C=N/NC(=O)CCn2nnc3ccccc32)ccc1O,inactive
21,CC(C)C(=O)Nc1ccc(O)c(-c2csc(N)n2)c1,inactive
22,Cc1cc2cc3c(N)[nH]nc3nc2cc1C,inactive
23,O=S(=O)(c1ccc(NC(=S)N/N=C/c2ccc(O)c(O)c2)cc1)N1CCOCC1,inactive

row,SMILES,outcome
1,CN(C)C(=S)Nc1ccc(N2CCOCC2)cc1,inactive
2,Oc1ccc(NC(=S)Nc2ccccc2)cc1,inactive
3,O=C1/C(=C/C=C/c2ccco2)SC(=S)N1NS(=O)(=O)c1ccccc1,inactive
4,O=C(CN1C(=O)/C(=C/c2ccco2)SC1=S)Nc1ccc(O)c(C(=O)O)c1,inactive
5,CCCCCCNC(=O)N[C@H](C(=O)NCCC[C@H]1CN2C(=NC[C@H]2C)N1CCC(c1ccccc1)c1ccccc1)C(C)O (stereo partly drawn),inactive
6,Cc1nn(-c2ccccc2)c2[nH]c(=O)c(CNc3ccc(N4CCOCC4)cc3)cc12,inactive
7,COc1ccc(/C=N/Nc2nc(N3CCCC3)nc(N3CCCC3)n2)cc1O,inactive
8,COc1cccc(C=Nc2ccc(N3CCOCC3)cc2)c1O,inactive
9,COc1cc(CNc2ccc3c(c2)OCCO3)ccc1OCC(N)=O,inactive
10,Cc1cc(C)nc(SSc2nc(C)cc(C)n2)n1,inactive
11,CN1C=CC=C/C1=C(\C#N)c1nc2ccccc2[nH]1,inactive
12,Cc1ccc(NC(=O)CN2C(=O)N/C(=C/c3cccn3-c3ccc(C(=O)O)cc3)C2=O)cc1,inactive
13,O=Cc1cccn1-c1ccc(O)cc1,inactive
14,O=C(O)C1Nc2c(O)cc(Cl)c([N+](=O)[O-])c2C2C=CCC12 (stereo not drawn),inactive
15,CN(C)c1ccc(NC(=O)CSc2nc3c(c(=O)[nH]2)CCCC3)cc1,inactive
16,CC1=NOC(=O)/C1=C\c1ccc(-c2ccc(Cl)c(C(=O)O)c2)o1,inactive
17,O=C1ON=C(c2ccccc2)/C1=C\c1ccco1,inactive
18,Cc1ccc(C2=NOC(=O)/C2=C\c2ccc(C)o2)cc1,inactive
19,O=C1C(=Cc2ccc(Br)o2)C(=O)c2ccccc21,inactive
20,Nc1nc[nH]c(=O)c1N=Cc1ccccc1,inactive
21,O=C(c1ccco1)N1CCCC(Nc2ccc3c(c2)OCCO3)C1 (stereo not drawn),inactive
22,c1cncc(CNc2ccc3c(c2)OCO3)c1,inactive
23,O=C(c1ccc2ccccc2c1)N1CCN(c2ccc(O)cc2)CC1,inactive

row,SMILES,outcome
1,N#C/C(=C\c1ccc(O)c(O)c1)C(=O)c1ccc(O)c(O)c1,inactive
2,CCOC(=O)c1ccc2c(c1)C1C=CCC1C(C(=O)O)N2 (stereo not drawn),inactive
3,Oc1ccc(/C=N/NC(=S)NCC2CCCO2)cc1 (stereo not drawn),inactive
4,COc1ccc(-c2nc(O)c3cnccn23)cc1,inactive
5,CCN(CC)c1ccc(NC(=O)c2ccccc2F)cc1,inactive
6,CCN(CC)c1ccc(NC(=O)c2ccco2)cc1,inactive
7,CC(=O)Nc1ccc(OC(=O)C(CCS(C)(=O)=O)N2C(=O)c3ccccc3C2=O)cc1 (stereo not drawn),inactive
8,Oc1cc(O)cc(/C=C/c2ccc(O)c(O)c2)c1,inactive
9,O=C(O)/C=C/c1ccc(O)c(O)c1,inactive
10,COc1cc(/C=N/NC(=O)C(C)n2nnc3ccccc32)ccc1O (stereo not drawn),inactive
11,O=C(N/N=C/c1ccc(OC(=O)c2ccco2)cc1)c1ccc[n+]([O-])c1,inactive
12,Oc1ccc(O)c(-c2cnns2)c1,inactive
13,O=C1CC(c2ccc(O)c(O)c2)Oc2c1ccc(O)c2O (stereo not drawn),inactive
14,CC1=C(C)CS(=O)N(S(=O)(=O)c2ccc(Cl)cc2)C1 (stereo not drawn),inactive
15,COc1cc(/C=N/Nc2nc3ccccc3[nH]c2=O)ccc1O,inactive
16,COc1cc(-c2nnc(SCc3cc(=O)oc4cc(O)c(O)cc34)o2)cc(OC)c1OC,inactive
17,COc1cccc(-n2c(=O)c3ccccc3n3c(=S)[nH]nc23)c1,inactive
18,CCN(CC)CCN1C(=O)C(=O)/C(=C(/O)c2ccc(C)cc2)C1c1cccnc1 (stereo not drawn),inactive
19,CN=C1S/C(=C\c2ccc(O)c(OC)c2)C(=O)N1C,inactive
20,Cc1occc1C(=O)N/N=C/C=C/c1ccc(N(C)C)cc1,inactive
21,COc1cc(/C=C2/C(=O)NN(c3ccc(Cl)c(Cl)c3)C2=O)cc([N+](=O)[O-])c1O,inactive
22,Cc1ccc(/C=N\NC(=O)COc2ccc(C)cc2[N+](=O)[O-])cc1,inactive
23,CC(=O)CC1OC(=O)C(Br)=C1NCc1ccccc1 (stereo not drawn),inactive

row,SMILES,outcome
1,O=c1[nH]sc2ccccc12,inactive
2,CN(C)c1ccc(NC(=S)NCC2CCCO2)cc1 (stereo not drawn),inactive
3,Cc1[nH]c2ccccc2c1-c1csc(NC(=O)CSCC(=O)O)n1,inactive
4,O=C1COc2ccc(N3C(=O)C=CC3=O)cc2N1,inactive
5,COc1cc(/C=C2\C(=N)N3N=C(S(C)(=O)=O)SC3=NC2=O)ccc1OS(=O)(=O)c1ccc(C)cc1,inactive
6,Cc1cc(-c2n[nH]c(=S)n2/N=C/c2c[nH]c3ccccc23)n[nH]1,inactive
7,Cc1ccc2cc3c(N)[nH]nc3nc2c1,inactive
8,COC(=O)CSc1nnc(CNc2ccc(OC)cc2)n1C,inactive
9,C=CS(=O)c1sc(Cl)c(N2CCOCC2)c1[N+](=O)[O-] (stereo not drawn),inactive
10,Cc1ccc2oc(=O)c(/C=C(\O)CC(C)C)nc2c1,inactive
11,Nc1ccc(Nc2nc3ccccc3[nH]2)cc1,inactive
12,CCOC(=O)C1=C(C)N(c2ccccc2)C(=O)/C1=C\c1ccc(O)c(OC)c1,inactive
13,COc1ccc(NC2CCCN(C(=O)c3c(C)noc3C)C2)cc1 (stereo not drawn),inactive
14,Oc1ccc(/C=N/Nc2ccc(Cl)nn2)cc1O,inactive
15,COc1cc(/C=N/Nc2ccccn2)ccc1O,inactive
16,C=CCNC(=S)NNC(=O)c1cc(O)ccc1O,inactive
17,CCOc1cc(C(c2c(O)nc(SC)[nH]c2=O)c2c(O)nc(SC)[nH]c2=O)ccc1O,inactive
18,CC(=O)N1CCN(c2ccc(NCc3ccc(C)s3)cc2)CC1,inactive
19,CCOc1ccc(NCc2nnc(SCC(=O)Nc3cc(C)on3)n2-c2ccc(OC)cc2)cc1,inactive
20,Cc1ccc(CNc2ccc(N3CCOCC3)cc2)cc1,inactive
21,COc1ccc(CNc2ccc(N3CCOCC3)cc2)cc1,inactive
